A selection: hits, their analogues and other compounds. The true share with any hit is near 1.7%.
TrxR1 inh – rat TrxR1 inhibition; hit rate 1% among 390,000; recombinant rTrxR1, NADPH fluorescence consumption, selenite substrate; O89049; Potency, µM (doses to about 114 µM), for the others: top-dose activity change, negative = inhibition, usual class: inhibitors; note: % is set by controls: 0 for no effect and ±100 for the full control effect; nearly all actives have a fitted effect of over 65% in size
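Rat TrxR1 (90 nM in the dispensed reagent) was pre-reduced with 400 uM NADPH for 5 min at room temperature, then incubated with compound for 15 min. After 400 uM selenite was added, NADPH fluorescence (Ex 340/Em 450 nm) was followed for 8 min.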
TrxR1 substrate – is turned over as a substrate by rat TrxR1. O89049. purified TrxR1 substrate turnover, NADPH consumption readout. Potency, µM (top dose mostly 114 µM), for the others: top-dose activity change, negative = substrate turnover. hit rate 0.01% among 390,000. AID 588456; note: % is set by controls: 0 for no effect and ±100 for the full control effect; nearly all actives have a fitted effect of over 50% in size
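Rat TrxR1, dispensed at 90 nM, was prereduced with 400 uM NADPH (final) for 5 min at ~22 deg C, then incubated with compound 15 min before 400 uM selenite. A first-read NADPH fluorescence drop versus no-compound background flagged substrates.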
mIDH1 inhibitor – inhibitors of human mutant IDH1 R132H; Potency, µM (series often up to 76.6 µM), inactives show top-dose activity change, negative = inhibition, actives largely listed as inhibitors; hit rate 0.093% among 390,000; O75874; AID 602179; IDH1-R132H enzyme, NADPH consumption, diaphorase/resazurin fluorescence; note: % is set by controls: 0 for no effect and ±100 for the full control effect; nearly all actives have a fitted effect of over 65% in size
Target sequence (O75874 whole entry R132H, stated change not applied): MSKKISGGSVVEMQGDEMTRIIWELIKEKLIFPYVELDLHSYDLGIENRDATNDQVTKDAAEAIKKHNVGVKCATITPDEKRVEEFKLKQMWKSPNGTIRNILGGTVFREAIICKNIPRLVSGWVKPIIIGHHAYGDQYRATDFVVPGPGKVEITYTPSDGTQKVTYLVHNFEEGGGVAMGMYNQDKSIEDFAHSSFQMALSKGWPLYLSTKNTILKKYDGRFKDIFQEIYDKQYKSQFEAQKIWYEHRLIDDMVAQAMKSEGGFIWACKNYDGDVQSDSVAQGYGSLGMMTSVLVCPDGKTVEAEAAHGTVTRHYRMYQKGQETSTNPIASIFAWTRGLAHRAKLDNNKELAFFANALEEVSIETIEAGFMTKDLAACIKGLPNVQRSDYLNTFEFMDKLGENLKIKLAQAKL
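IDH1-R132H (0.5 ug/mL dispensed) in pH 7.5 Tris buffer was preincubated 30 min with compound, then given a substrate mix of 0.016 mM NADPH and 2 mM alpha-KG for 80 min at room temperature; remaining NADPH was read by diaphorase/resazurin fluorescence.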
Apoferritin bind – candidate novel general anesthetic via apoferritin binding. AID 485281. apoferritin/1-aminoanthracene competitive binding, fluorescence. hit rate 0.074% among 350,000. Potency, µM (titrated, usually from 77.5 µM), for the others: at the highest dose activity change, negative = displacement, hits mostly inhibitors. P02791; note: % is set by controls: 0 for no effect and ±100 for the full control effect; nearly all actives have a fitted effect of over 20% in size
Target sequence (P02791 2-175 limits assumed): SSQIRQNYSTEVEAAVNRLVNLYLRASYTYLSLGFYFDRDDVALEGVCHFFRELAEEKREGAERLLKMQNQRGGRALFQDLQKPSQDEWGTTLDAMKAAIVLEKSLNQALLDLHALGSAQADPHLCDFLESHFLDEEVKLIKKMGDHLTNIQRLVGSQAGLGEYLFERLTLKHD
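Horse-spleen apoferritin (10 uM) was mixed with 50% saturated 1-aminoanthracene in PBS, exposed to compounds for 10 min at room temperature, and read for fluorescence (ex 380 nm, em 535 nm). Competitive displacement was fitted with a four-parameter Hill equation.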
Glioma ERSR ind – ER stress response induction in glioma; U87-MG GRP78 promoter luciferase reporter, 16 h; Potency, µM, inactives show top-dose activation, hits mostly activators; hit rate 0.02% among 420,000; note: series mostly up to about 76 µM; % of control where 0% means no effect; nearly all actives have a fitted effect of over 35% in size
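ERSR induction read as luciferase luminescence (Bright-Glo, 10 min at room temperature) in stably transfected human U87-MG glioma cells exposed to compounds for 16 h, using GRP78 as sensor.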
12-LOX inh – inhibitors of human 12S-lipoxygenase ALOX12. Potency, µM (titrated, usually from 108 µM), without a hit: top-dose activity change, negative = inhibition, actives largely listed as inhibitors. hit rate 1.1% among 580,000. AID 1671190. P18054. purified 12hLO, xylenol orange hydroperoxide absorbance; note: % is set by controls: 0 for no effect and ±100 for the full control effect
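Hydroperoxide product was detected by ferrous iron/xylenol orange as the 573 to 405 nm absorbance ratio. Arachidonic acid at 40 uM (final) was turned over for 30 min at room temperature by 150 nM human 12hLO, pH 7.0 Hepes buffer, after 15 min compound preincubation.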
Active calls of the source: *; ? = inconclusive; nt = not tested or not shown; [ ] = remark or other dose. Calls come from the whole dose curve; as a rule, active = well fitted curve in the direction sought with a large enough effect; inconclusive = small, poorly fitted or top-dose-only effect, or another doubt; inactive = no such curve, though single readings can be large; an effect the other way counts as inactive or inconclusive. Potency is the fitted concentration of half-maximal effect.

SMILES	TrxR1 inh	TrxR1 substrate	mIDH1 inhibitor	Apoferritin bind	Glioma ERSR ind	12-LOX inh
COc1ccc(C(=O)/C=C/Sc2nc3ccccc3o2)cc1	1µM*	-6%	-1%	-10%	-10%	?
Cc1ccc(NC(=O)c2ccc(CSc3ccc(Cl)cc3)cc2)c(C)c1	nt	nt	nt	nt	nt	-20%
O=C(NC(=S)NCc1ccncc1)c1ccccc1	10%	-5%	-2%	-6%	-3%	-7%
O=C1C=C(NC2=CC3OC(c4ccccc4)OCC3OC2=O)CCC1 (centres undefined)	8.9µM*	-12%	1%	-8%	-6%	2%
COc1ccccc1-c1nnc2n1C(C(=O)N1CCCC1)CC2 (centres undefined)	nt	nt	nt	nt	nt	-8%[6.33 µM]
CC(=O)c1ccc(Sc2nnnn2-c2ccccc2)c([N+](=O)[O-])c1	7.9µM*	4%	-6%	4%	-14%	-18%
Cc1ccc(C)c(-n2c(SCC(=O)NCC3CCCO3)nnc2-c2ccoc2C)c1 (centres undefined)	28µM*	3%	3%	-16%	-3%	nt
Cc1ccc(CNC(=O)c2ccc3c(c2)CCN3S(=O)(=O)c2ccc(Br)cc2)cc1	30%	0%	-6%	-2%	-2%	?
O=C(COC(=O)c1cc(Cl)ccc1[N+](=O)[O-])NC1CC1	13%	4%	-4%	nt	-4%	-3%
Cc1cccc(S(=O)(=O)NC(=O)C2(C)CCN2C(=O)Cc2ccc(-c3ccccc3)cc2)c1 (centres undefined)	nt	nt	nt	nt	-1%	2%
CN(C)CCCSc1nc(N2CCOCC2)c2c(c1C#N)CCCC2	nt	nt	nt	nt	nt	0.5µM*
COCCCn1c(=S)[nH]c2sc3c(c2c1=O)CCCS3	-21%[57.1 µM]	2%[57.1 µM]	9%	-7%	-1%	45µM*
CCNC(=O)NC(=O)C(C)OC(=O)c1nn(CC(C)C)c(=O)c2ccccc12 (centres undefined)	nt	nt	nt	nt	nt	6%
O=C1C2ON(c3ccccc3)C(c3ccccc3F)C2C(=O)N1c1ccccc1 (centres undefined)	-1%[57.1 µM]	-12%[57.1 µM]	0%	-10%	1%	-24%
O=C(c1ccco1)N(Cc1cc2ccccc2[nH]c1=O)CC1CCCO1 (centres undefined)	-7%	6%[57.1 µM]	-1%	-1%	-11%	357%
O=Cc1[nH]c2ccccc2c1N(C(=O)CCl)c1ccc([N+](=O)[O-])cc1	11µM*	-6%	-4%	-20%	-3%	40µM*
O=C(CN1C(=O)CCC1=O)Nc1ccc(Br)cc1	-18%	1%	0%	-13%	2%	45µM*
CC(=O)n1cc(N(C(=O)CCl)c2ccc([N+](=O)[O-])cc2)c2ccccc21	1.1µM*	-1%	-1%	-9%	?	?
O=C(CN1C(=O)NC(c2ccc(Cl)cc2)C2=C1COC2=O)Nc1cccc(Br)c1 (centres undefined)	nt	nt	nt	nt	nt	10µM*
CCC(CO)Nc1cccc2c1S(=O)(=O)N(Cc1cn(Cc3ccc(F)cc3)nn1)Cc1ccccc1O2 (centres undefined)	nt	nt	nt	nt	nt	-9%
NS(=O)(=O)c1ccc(Nc2ccc([N+](=O)[O-])cc2[N+](=O)[O-])cc1	nt	nt	nt	nt	nt	-23%
Cc1cccc(-n2c(=S)[nH]c3sc4c(c3c2=O)CCc2ccccc2-4)c1	?	-4%[57.1 µM]	-5%	-2%	-3%	16µM*
O=C1CCCN1CCC1CCN(C2CC(=O)N(c3ccc(Cl)cc3)C2=O)CC1 (centres undefined)	40µM*	2%	8%	-10%	-4%	5%
COc1ccc(COC(=O)CCS(=O)(=O)c2ccc(C)cc2)cc1	8%	-3%[57.1 µM]	10%	nt	-5%	-29%
COCc1cc(=O)n(CC(=O)Nc2ccc(OC)c(Cl)c2)c(N2CCOCC2)n1	nt	nt	nt	nt	nt	32%
SMILES	TrxR1 inh	TrxR1 substrate	mIDH1 inhibitor	Apoferritin bind	Glioma ERSR ind	12-LOX inh
O=c1c2ccccc2sn1-c1ccc(F)cc1	173%	-15%	-12%	nt	-8%	?
CCC(C)(C)c1ccc2c(C(=O)N3C[C@H](N)C[C@H]3C(=O)NC)csc2c1	nt	nt	nt	nt	nt	13µM*
Cc1cc(C(=O)CCl)c(C)n1CCc1ccc(Cl)cc1	7.9µM*	-3%	?	?	?	?
COc1ccc(CN2CCN(C(C)=O)CC2)cc1OC1CCN(C(=O)c2ccc3ccccc3n2)CC1	nt	nt	nt	nt	2%	28µM*
O=C(O)C1Nc2c(O)cc(Cl)c([N+](=O)[O-])c2C2C=CCC12 (centres undefined)	14µM*	-7%	5%	-21%	-6%	?
CC(C)c1cc2c(c(O)c1O)[C@@]13CCCC(C)(C)C1CC2OC3=O (some centres undefined)	16µM*	4%	-2%	?	-6%	?
Cc1ccc(C(=O)/C=C/C(=O)c2ccc(C)cc2)cc1	3.2µM*	2%[57.1 µM]	0%	-10%	3%	-16%
Cc1cccc(C(=O)Nc2ccc(O)cc2)c1	11%	0%	5%	-20%	-3%	0%
O=c1cc(O)nc(SCc2ccccc2)n1-c1ccc(Cl)cc1	1%	-2%	-3%	-7%	2%	45µM*
N#CC1=C(N)NC(SCc2ccc(Br)cc2)=C(C#N)C12CCCCC2	31%	2%	-1%	-12%	0%	?
COC(=O)c1ccc(-c2nc3ccccc3[nH]2)cc1	56µM*	926%	-2%	-14%	-10%	-26%
COC(=O)c1cccc(NC(=S)N[C@@H]2C=C[C@@H](c3c(C)nn(-c4ccc(C(C)C)cc4)c3C)C2)c1	nt	nt	nt	nt	nt	45µM*
COc1cccc(NC(=O)NC[C@H]2O[C@@H](CO)[C@@H](O)[C@H]2N2CCN(c3ccccc3OC)CC2)c1	nt	nt	nt	nt	nt	18µM*
COC(=O)c1c(-c2ccc(F)cc2)csc1NC(=O)CN1CCOCC1	nt	nt	nt	nt	nt	14%
Cc1ccc2nc(Cl)c3nnnn3c2c1	8.9µM*	3%	0%	-3%	-16%	nt
O=[N+]([O-])c1ccc(O/N=[N+](\[O-])N2CCCC2)c([N+](=O)[O-])c1	18µM*	-7%	nt	nt	-11%	nt
Cc1ccc2cc(CN(Cc3ccco3)Cc3nnnn3Cc3ccco3)c(=O)[nH]c2c1	?	-6%	nt	nt	-4%	nt
O=C1C=CC(=O)N1Cc1ccccc1	0.4µM*	3%	-6%	-7%	-12%	11%
C/C=C1\COC(C(=O)NCc2ccccc2)(C(F)(F)F)C=C1C=C1CCCCC1 (centres undefined)	1µM*	5%	10%	-21%	?	?

Compound activity (PubChem)
